Test results published in the supplement of paper PMC4723716.
± gives the uncertainty stated by the source. Whole data set: some 9,900 compounds, median “viability index relative to DMSO control” near 1, cut for the lowest 2% near 0.85. The sample as a whole holds a higher share of the lowest values than the screen did.

System: Plasmodium falciparum NF54 stage V gametocytes
Assay: viability index relative to DMSO control (fraction); higher = less gametocyte killing
Details: 2.5 µM, incubation time: 72 h
Method in brief: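 P. falciparum NF54 stage V gametocytes in serum-free screening medium (0.75% gametocytemia, 1.25% hematocrit, 10 µl) were incubated with compound at 2.5 µM in 1,536-well plates for 72 hr at 37°C under low oxygen. Then 3 µl of 2.5 µM MitoTracker Red CMXRos plus 0.13% saponin was added for one to two hours. One field per well was imaged, 20–70 µm2 red particles were counted, and the viability index was the count divided by the plate mean of DMSO wells.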

[1] = library set: Broad Institute DOS
[2] = library set: Broad Institute Blood Stage

Compound | viability index [1] | viability index [2]
COc1cccc(S(=O)(=O)N(C)C[C@H]2OCc3ccccc3-c3c(n(C)c4ccccc34)C(=O)N([C@@H](C)CO)C[C@H]2C)c1 | 0.833 ± 0.059 | –
C[C@H]1CN([C@@H](C)CO)S(=O)(=O)c2ccc(C#Cc3cccc(F)c3)cc2O[C@@H]1CN(C)S(=O)(=O)c1cn(C)cn1 | 0.985 ± 0.049 | –
O=C(CN1CCOCC1)N[C@H]1CC[C@H](CCn2cc(C3CC3)nn2)O[C@@H]1CO | 1.16 ± 0.021 | –
CN1[C@@H]2Cn3c(ccc(-c4ccncc4)c3=O)[C@H]1[C@@H](C(=O)N1CCC(Cc3ccccc3)CC1)[C@@H]2CO | 1.11 ± 0.041 | –
C[C@H]1CN([C@@H](C)CO)C(=O)c2cc(C#Cc3cccc(F)c3)cnc2O[C@@H]1CN(C)C(=O)C1CCCCC1 | – | 0.769 ± 0.073
CCCN(C)C[C@@H]1Oc2ncc(-c3cccc(OC)c3)cc2C(=O)N([C@H](C)CO)C[C@@H]1C | 0.691 ± 0.3 | –
CC(C)NC(=O)N1Cc2cc(C(=O)NC3Cc4ccccc4C3)nc(-c3cccc(-c4cccnc4)c3)c2[C@H]1CCO | 0.764 ± 0.091 | –
C[C@@H]1CN([C@H](C)CO)C(=O)c2ccccc2-c2ccccc2CO[C@@H]1CN(C)Cc1ccc(Oc2ccccc2)cc1 | 1.028 ± 0.0055 | –
C[C@@H]1CN([C@@H](C)CO)C(=O)c2cccc(NS(C)(=O)=O)c2O[C@H]1CN(C)Cc1ccc(-c2ccccc2)cc1 | 1.01 ± 0.029 | –
O=C(C[C@@H]1CC[C@@H]2[C@H](COC[C@@H](O)CN2C(=O)c2ccncc2)O1)NCc1cc(F)cc(F)c1 | 1.05 ± 0.12 | –
CCCNC(=O)N1[C@H](C#N)[C@@H](c2ccc(C#Cc3cccc(F)c3)cc2)[C@@H]1CO | 0.981 ± 0.013 | –
C[C@@H]1CN([C@@H](C)CO)C(=O)c2cccc(NC(=O)Nc3ccccc3)c2O[C@@H]1CN(C)C(=O)Nc1ccc(F)cc1 | – | 0.727 ± 0.041
N#Cc1cccc(-c2ccc3c(c2)[C@H]2[C@H](CCN2S(=O)(=O)c2ccc(F)cc2)[C@@H](CO)N3)c1 | 0.949 ± 0.023 | –
COc1ccc2c3c([nH]c2c1)[C@H](CO)N(C[C@]31CCN(Cc2cncnc2)CC1)C(=O)CN(C)C | 0.991 ± 0.06 | –
C[C@H]1CN([C@@H](C)CO)C(=O)c2cc(C#Cc3ccccc3)cnc2O[C@H]1CN(C)C(=O)c1ccccc1 | 0.572 ± 0.14 | –
COc1ccc(NC(=O)Nc2cccc3c2O[C@@H](CN(C)Cc2ccc(C(=O)O)cc2)[C@H](C)CN([C@@H](C)CO)C3=O)cc1 | 0.978 ± 0.065 | –
O=C(c1ccccn1)N1C[C@H]2[C@@H](c3ccccc31)[C@@H](CO)N2C(=O)Nc1ccccc1Cl | 1.05 ± 0.026 | –
COc1ccccc1C#Cc1ccc([C@H]2[C@H]3CN(C(=O)C4CCC4)CCCCN3[C@H]2CO)cc1 | 0.971 ± 0.013 | –
Cc1ccc(S(=O)(=O)Nc2cccc3c2O[C@@H](CN(C)C(=O)Nc2ccc(C(F)(F)F)cc2)[C@@H](C)CN([C@H](C)CO)C3=O)cc1 | 1.08 ± 0.061 | –
COc1ccc2c3c([nH]c2c1)[C@@H](CO)N(C[C@]31CN(C1)C(=O)NC(C)C)C(=O)C1CCOCC1 | 1.03 ± 0.045 | –
C[C@@H]1CN([C@@H](C)CO)C(=O)c2ccccc2-c2ccccc2CO[C@@H]1CN(C)Cc1cccc(C(=O)O)c1 | 0.974 ± 0.098 | –
CO[C@H]1CN(C)C(=O)c2cc(NC(=O)C3CCCCC3)ccc2OC[C@H](C)N(Cc2cccnc2)C[C@H]1C | 1.037 ± 0.0049 | –
O=C(Nc1ccccc1)N1CC(=O)N2[C@H](CO)[C@@H](c3ccc(C#CC4CCCCC4)cc3)[C@@H]2C1 | 1.04 ± 0.086 | –

Compound | viability index [1] | viability index [2]
C[C@@H]1CN([C@H](C)CO)C(=O)CCCn2cc(nn2)CO[C@H]1CN(C)C(=O)Nc1cccc2ccccc12 | 0.99 ± 0.023 | –
COc1ccc2c3c([nH]c2c1)[C@@H](CO)N(C[C@]31CCN(CC1)C(=O)Nc1ccccc1)S(C)(=O)=O | 0.99 ± 0.15 | –
CN(C)C(=O)c1ccc(-c2ccc([C@H]3[C@@H]4CN(Cc5ccccc5Cl)C[C@H]3N4)cc2)cc1 | 0.846 ± 0.021 | –
O=C(C[C@H]1CC[C@H](NS(=O)(=O)c2ccc(F)cc2)[C@@H](CO)O1)N1CCN(c2ccccc2)CC1 | 1.09 ± 0.13 | –
CN(C)C(=O)c1ccc(-c2ccc([C@@H]3[C@@H]4CN(Cc5ccc6c(c5)OCO6)C[C@H]3N4)cc2)cc1 | 1.05 ± 0.098 | –
N#Cc1cccc(-c2ccc3c(c2)[C@@H]2[C@@H](CCN2S(=O)(=O)c2ccc(F)cc2)[C@H](CO)N3)c1 | 0.844 ± 0.062 | –
O=S(=O)(c1ccccc1)N1CCCCN2[C@H](CO)[C@@H](c3ccc(C#CC4CCCC4)cc3)[C@@H]2C1 | 1.01 ± 0.026 | –
N#C[C@H]1[C@@H](c2ccccc2-c2cccc(F)c2)[C@H](CO)N1S(=O)(=O)c1cccc(F)c1 | 1.17 ± 0.1 | –
O=C([C@@H]1[C@@H](CO)[C@@H]2Cn3c(ccc(C4=CCCC4)c3=O)[C@H]1N2C(=O)c1cccnc1)N1CCOCC1 | 1.08 ± 0.038 | –
CN1CCN(C(=O)C[C@@H]2CC[C@H]3[C@H](COc4ccc(NC(=O)C5CCOCC5)cc4C(=O)N3C)O2)CC1 | 1.05 ± 0.029 | –
C[C@H](CO)N1C[C@H](C)[C@@H](CN(C)C(=O)Nc2ccccc2F)Oc2cc(Br)ccc2S1(=O)=O | 1.01 ± 0.02 | –
COc1ccc2c3c([C@H](CO)N(C[C@]33CCN(CC3)C(=O)Nc3ccc(F)cc3F)C(=O)Nc3ccc(F)cc3)n(C)c2c1 | 1.04 ± 0.029 | –
O=C(CCN1CCCCC1)N[C@H]1CC[C@@H](CCn2cc(-c3cccc(F)c3)nn2)O[C@H]1CO | 1.07 ± 0.038 | –
O=C(C[C@@H]1CC[C@H]2NC[C@@H](O)COC[C@@H]2O1)NCc1ccc2c(c1)OCO2 | 1.07 ± 0.015 | –
COc1ccc(S(=O)(=O)Nc2ccc3c(c2)C(=O)N([C@@H](C)CO)C[C@H](C)[C@H](CN(C)Cc2ccc(C(F)(F)F)cc2)OCCCC[C@@H](C)O3)cc1 | 1.05 ± 0.2 | –
O=C(Nc1ccccc1)N1C[C@@H]2N[C@H](C1)[C@H]2c1ccc(-c2ccccc2F)cc1 | 1.1 ± 0.05 | –
O=C(c1ccc2c(c1)OCO2)N1C[C@@H]2N[C@H](C1)[C@H]2c1ccc(/C=C/c2ccccc2)cc1 | 1.05 ± 0.017 | –
C[C@H](CO)N1C[C@H](C)[C@H](CN(C)S(=O)(=O)c2ccc([N+](=O)[O-])cc2)OCc2ccccc2-c2c(n(C)c3ccccc23)C1=O | 0.969 ± 0.015 | –
O=C(Nc1ccccc1F)N1CCCCN2[C@H](CO)[C@H](c3ccc(/C=C/c4ccccc4)cc3)[C@@H]2C1 | 1.01 ± 0.021 | –
OC[C@H]1CC[C@@H]2O[C@H](CCc3ccc(C#CCc4ccccc4)cc3)[C@H](n3cc(-c4ccccc4)nn3)C[C@@H]2O1 | – | 0.781 ± 0.043
COc1ccc2c3c([C@@H](CO)NC[C@]33CCN(Cc4ccc(cc4)-c4ccccn4)CC3)n(C)c2c1 | – | 0.946 ± 0.052
CCC(=O)NC[C@H]1[C@@H](c2ccc(-c3ccc(C#N)cc3)cc2)[C@@H](CO)N1CCC(F)(F)F | 1.01 ± 0.028 | –
